Bioassay records (PubChem BioAssay)
KB-V1 cytotox: kills drug-selected multidrug resistant KB-V1 cells; hit rate 3.4% among 400,000; KB-V1 MDR cells viability, CellTiter-Glo, 72 h; Potency, µM (doses to about 46.1 µM), actives largely listed as cytotoxic; also: potency is read from the fitted curve at half-maximal effect; % is scaled to controls: 0 for no effect and ±100 for the full control effect; nearly all actives have a fitted effect of over 60% in size
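KB-V1, DMEM (no phenol red) + 10% FBS; cpd pin-transferred, titration series; 72 h, 37 degrees C; CellTiter-Glo, luminescence. Data normalized, curve-fit.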
KB-3-1 cytotox: KB-3-1 parental cell cytotoxicity. Potency, µM (doses to about 46.1 µM), usual class: cytotoxic. KB-3-1 viability, CellTiter-Glo ATP luminescence, 72 h. hit rate 1.4% among 400,000; also: potency is read from the fitted curve at half-maximal effect; % is scaled to controls: 0 for no effect and ±100 for the full control effect; nearly all actives have a fitted effect of over 60% in size
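Here the drug-naive KB-3-1 line serves as comparator for MDR sub-line selectivity; cells received compound titrations, 72 h at 37 °C, then CellTiter-Glo readout.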
DRD3 antagonist: blocks the human D3 dopamine receptor; D3R cells, DiscoveRx beta-arrestin luminescence, antagonist mode; active compounds read low; max response, negative = inhibition, %; hit rate 2.5% among 360,000; AID 652054; in the data active = max response below about -50%; inconclusive = no clear call, values can overlap the other calls; also: % is scaled to controls: 0 for no effect and ±100 for the full control effect
Target sequence (P35462 whole entry, looked up): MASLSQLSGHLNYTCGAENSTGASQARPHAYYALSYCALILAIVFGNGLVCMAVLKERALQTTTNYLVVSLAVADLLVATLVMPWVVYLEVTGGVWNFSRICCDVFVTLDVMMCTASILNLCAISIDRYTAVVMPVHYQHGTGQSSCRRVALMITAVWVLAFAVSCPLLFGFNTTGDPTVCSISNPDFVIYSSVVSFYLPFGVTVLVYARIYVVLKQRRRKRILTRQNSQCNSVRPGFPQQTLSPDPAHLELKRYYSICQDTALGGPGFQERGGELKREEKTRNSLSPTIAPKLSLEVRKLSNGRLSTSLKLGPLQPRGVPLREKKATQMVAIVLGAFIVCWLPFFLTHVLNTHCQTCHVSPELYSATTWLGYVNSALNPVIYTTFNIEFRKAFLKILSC
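Cells expressing the human receptor were seeded at 1500 cells/well, incubated overnight at 37 degrees C in 5% CO2, then exposed to library compounds with dopamine controls for 90 minutes at 37 degrees C before luminescent detection.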
DRD3 agonist: agonists of human D3 dopamine receptor. P35462. max activation, %. D3R DiscoveRx beta-arrestin cells, luminescence, 90 min. hit rate 0.58% among 410,000. AID 652048; in the data active = max activation above about 30%; also: 0% is about no effect
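Cells at 1500/well, incubated overnight, then treated with pinned compounds (dopamine as control) for 90 min at 37 degrees C. DiscoveRx reagent added for 30 - 60 minutes at room temperature; luminescence read.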
MCF10A rerep: induces DNA re-replication in MCF 10a normal breast cells | AID 624296 | Potency, µM (top dose mostly 46.1 µM), for inactives: at the top dose activity, positive = re-replication, actives largely listed as activators | MCF 10A DNA re-replication, Hoechst nuclear intensity, 48 h | hit rate 2.9% among 350,000; also: potency is read from the fitted curve at half-maximal effect; % of control where 0% means no effect; nearly all actives have a fitted effect of over 50% in size
SW480 rereplic: induces DNA re-replication in SW480 colon adenocarcinoma cells | SW480 DNA re-replication, Hoechst DNA content imaging, 48 h | Potency, µM (titrated, usually from 46.1 µM), inactives show top-dose re-replication activation, most hits filed as activators | hit rate 1.8% among 340,000; also: potency is read from the fitted curve at half-maximal effect; % of control where 0% means no effect; nearly all actives have a fitted effect of over 55% in size
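DNA re-replication was detected as more nuclei of elevated Hoechst intensity after 48 hr exposure to compound (23 nL pinned per well of 250 cells).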
* = called active by the depositor; i = inactive; u = inconclusive; x = not tested or not shown; [ ] = another dose, or the depositor's remark. Sampled rows, rich in hits. Any-hit rate of the full collection: about 8.9%. Unless noted, calls follow the shape of the dose curve; as a rule, active = well fitted curve in the direction sought with a large enough effect; inconclusive = small, poorly fitted or top-dose-only effect, or another doubt; inactive = no such curve, though single readings can be large; an effect the other way counts as inactive or inconclusive.

SMILES	KB-V1 cytotox	KB-3-1 cytotox	DRD3 antagonist	DRD3 agonist	MCF10A rerep	SW480 rereplic
Cc1c(C)n(Cc2ccccc2)c2ccc(C(=O)NCC(C)c3ccccc3)cc12 (centres undefined)	i	i	x	-8	x	x
CCN(CC)c1ccc(/C=N/Nc2nc(C)cc(=O)[nH]2)c(O)c1	u	1.2µM*	17	2	8.2µM*	u
CN(Cc1ccccc1)S(=O)(=O)c1ccc(NC(=S)NC(=O)C2CCCCC2)cc1	u	u	0	-12	23µM*	u
CCN1CCN(C(=O)c2c(C)nn(-c3ccc(F)cc3)c2-n2cccc2)CC1	i	i	x	-14	x	x
Nc1c(C(=O)Nc2ccc3c(c2)OCCO3)nnn1Cc1cccc(Cl)c1	i	16µM*	-15	1	u	-91%
Cc1cc(=O)oc2c(C)c(OC(C)C(=O)NC(Cc3c[nH]c4ccc(O)cc34)C(=O)O)ccc12 (centres undefined)	u	i	u	-9	0%	23%
O=C(COc1ccccc1F)N1CCN(S(=O)(=O)/C=C/c2ccccc2)CC1	15µM*	i	11	3	9%	-87%
COc1ccccc1CCNC(=O)c1ccc2c(c1)c(C)c(C)n2C	i	i	x	4	x	x
COc1ccc(-c2cc(C(=O)N3CCN(C(c4ccccc4)c4ccccc4)CC3)no2)cc1OC	i	i	13	9	10µM*	-1%
O=C(OCC(=O)N1CCCC1)c1cc([N+](=O)[O-])ccc1Cl	i	i	3	4	-33%	-26%
CCCCn1c(CNC(=O)C23CC4CC(CC(C4)C2)C3)nnc1SCC(=O)Nc1ccc(F)cc1	i	i	x	3	x	x
CC(=O)N1CCc2c(sc3c2c(=O)n(-c2ccccc2Cl)c(=O)n3C)C1	i	i	x	31*	x	x
S=C(NCCc1ccccc1)Nc1cccc2cnccc12	8.2µM*	4.1µM*	3	3	18%	-2%
CN[C@H]1C[C@H]2c3cc(N4CCN(C)CC4)ccc3CCN2C(=O)[C@H]1[C@H](C)O	i	i	-6	-9	x	x
CCc1nn(-c2ccccc2)c2nc(-c3ccccc3OC)c3cc(OC)c(OC)cc3c12	i	i	x	11	x	x
CSCCC(NS(=O)(=O)c1ccc(C)cc1)C(=O)N1CCCCCCC1 (centres undefined)	16µM*	i	u	5	-3%	-3%
CC1(C(=O)Nc2ccc3c(c2)OCCO3)CCN1Cc1ccc(-c2ccccn2)cc1 (centres undefined)	u	i	-1	-4	x	x
Cc1cc(C(=O)Nc2nc3c(s2)CCCC3)cs1	i	i	29	-6	-1%	20%
NC(=O)c1ccc(NC(=O)COC(=O)c2c3c(nc4ccccc24)/C(=C\c2cccs2)CCC3)cc1	i	i	48	4	23µM*	21µM*
Cc1ccc(C(c2nnnn2C2CCCCC2)N(C)C2CCCCC2)cc1 (centres undefined)	i	i	-16	6	u	11%
COc1ccc(CNc2ncnc3sccc23)cc1	u	u	14	8	0%	-2%
COc1ccc(S(=O)(=O)N2CCCCC2)cc1NC(=O)c1ccc2c(c1)OCO2	i	i	9	-1	-7%	x
Cc1ccccc1C(=O)Nc1cccc(-c2nnc(SCC(=O)NCc3ccco3)n2C)c1	i	i	x	x	x	x
CCOc1ccc(C2c3c(oc4ccc(C)cc4c3=O)C(=O)N2CCCN2CCOCC2)cc1 (centres undefined)	i	i	x	0	x	x
CCn1c(=O)c(=O)[nH]c2cc(C(=O)NC3CC3)ccc21	i	i	-16	-3	-29%	-136%
SMILES	KB-V1 cytotox	KB-3-1 cytotox	DRD3 antagonist	DRD3 agonist	MCF10A rerep	SW480 rereplic
COc1cccc(NC(=O)c2cc(-c3cccnc3)nc3c(Cl)cccc23)c1	2.9µM*	i	36	10	u	16%
Cc1ccc(Sc2nc3ccc(C)cn3c(=O)c2/C=N/O)cc1	i	i	-29	-11	16µM*	u
CCOc1ccc(Br)cc1C(=O)N/N=C/c1cccc(C)n1	i	i	4	0	18µM*	-1%
CCc1nnc(NC(=O)CSc2nc3c([nH]c4ccccc43)c(=O)n2-c2ccc(Cl)cc2)s1	i	i	x	2	x	x
COc1ccc([C@H]2CC(=O)C=C(c3ccc4ncccc4c3)C2)cc1OC	i	i	5	6	50%	2%
CC(=O)/C(C(=N)N1CCN(Cc2ccccc2)CC1)=C(\C)O	i	i	-54*	-19	0%	0%
Nc1c2c(nc3ccccc13)CCCC2	i	i	-18	-20	u	u
COc1ccc([C@H]2CC(=O)C=C(c3ccc(OC)c(OC)c3)C2)cc1	i	i	32	5	9.2µM*	-7%
CCc1ccccc1NC(=O)CN1C(=O)COc2ccc(S(=O)(=O)Nc3ccccc3)cc21	i	i	x	-10	x	x
CN(CC(=O)Nc1ccccc1Cl)CC(=O)N1CCc2ccccc21	i	i	u	-4	-6%	-6%
CN(C(=O)c1cnc(N2CCOCC2)c2ccccc12)c1ccccc1F	i	i	x	4	x	x
COc1cc(OC)c(-c2c3cc(O)c(=O)cc-3oc3cc(O)c(O)cc23)cc1OC	i	i	-77*	-26	3%	5%
Cc1ccc(S(=O)(=O)c2nnn(-c3ccc(F)c(Cl)c3)c2N)cc1	i	i	x	1	x	x
O=C1C2CCCCN2C(=O)N1CCCCN1CCN(c2ccc(F)cc2)CC1 (centres undefined)	i	i	-92*	-12	-6%	u
CN(C)S(=O)(=O)c1cccc(NC(=O)c2cc(-c3cccs3)nn2-c2cccc(Cl)c2)c1	2.3µM*	9.2µM*	3	-3	-9%	-18%
Cc1nn(Cc2ccccc2)c(Cl)c1/C=C/C(=O)OC(C(=O)NC(N)=O)C(C)C (centres undefined)	i	i	4	5	6.5µM*	-39%
COc1ccc2cc3cc(C(=O)NCCN4CCc5ccccc5C4)sc3nc2c1	u	i	-93*	-28	11%	-4%
Cc1ccc(C(c2nnnn2CCc2ccccc2)N2CCC(C)CC2)cc1 (centres undefined)	18µM*	u	u	-4	u	28%
O=c1[nH]c2ccc(NCc3ccccc3F)cc2[nH]1	i	i	x	3	x	x
CCn1c(=O)c2cc(C(=O)NC3CCC(C)CC3)sc2c2ccccc21 (centres undefined)	i	i	x	-15	x	x
Cc1cccc(NC(=O)c2ccc(C(=O)Nc3cccc(C)c3)nc2)c1	u	i	-5	-4	7.3µM*	u
